The values below come from the supplement of paper PMC6089552.

This assay has as its system A673/TR/shEF. The experiment in a line: cell viability (LOESS-normalised, relative to median of negative controls) (log2 ratio); higher = more viable cells (less compound effect), active = hit call of the paper (over 3 MAD below the median). The note with it: treatment time: 72 h. Summed up: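 Doxycycline, present or absent from 24 h before compounds, was used to induce EWS-FLI1 shRNA knockdown in A673/TR/shEF Ewing sarcoma cells at 1,500 per well in 384-well plates. Cells then received library compounds at two or more concentrations, or DMSO controls, for three days. Viability was measured by CellTiter-Glo luminescence on an Envision reader, and per-plate LOESS correction, division by the negative-control median and log2 transformation followed.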

Where [1] appears, read: 0.25 µM, library screen: screen2, EWS-FLI1 expression: high (no doxycycline).
The mark [2] stands for this setting: 0.25 µM, library screen: screen2, EWS-FLI1 expression: low (doxycycline-induced shRNA knockdown).
Where [3] appears, read: 2.5 µM, library screen: screen2, EWS-FLI1 expression: high (no doxycycline).
[4] abbreviates: 2.5 µM, library screen: screen2, EWS-FLI1 expression: low (doxycycline-induced shRNA knockdown).
The mark [5] stands for this setting: 0.103 µM, library screen: screen3, EWS-FLI1 expression: high (no doxycycline).
Setting [6] is: 0.103 µM, library screen: screen3, EWS-FLI1 expression: low (doxycycline-induced shRNA knockdown).
Where [7] appears, read: 0.25 µM, library screen: screen1, EWS-FLI1 expression: high (no doxycycline).
Setting [8] is: 0.25 µM, library screen: screen1, EWS-FLI1 expression: low (doxycycline-induced shRNA knockdown).
Where [9] appears, read: 0.308 µM, library screen: screen3, EWS-FLI1 expression: high (no doxycycline).
Where [10] appears, read: 0.308 µM, library screen: screen3, EWS-FLI1 expression: low (doxycycline-induced shRNA knockdown).
Setting [11] is: 0.926 µM, library screen: screen3, EWS-FLI1 expression: high (no doxycycline).
Where [12] appears, read: 0.926 µM, library screen: screen3, EWS-FLI1 expression: low (doxycycline-induced shRNA knockdown).
The mark [13] stands for this setting: 2.5 µM, library screen: screen1, EWS-FLI1 expression: high (no doxycycline).
Where [14] appears, read: 2.5 µM, library screen: screen1, EWS-FLI1 expression: low (doxycycline-induced shRNA knockdown).
The mark [15] stands for this setting: 2.8 µM, library screen: screen3, EWS-FLI1 expression: high (no doxycycline).
[16] abbreviates: 2.8 µM, library screen: screen3, EWS-FLI1 expression: low (doxycycline-induced shRNA knockdown).
Setting [17] is: 8.3 µM, library screen: screen3, EWS-FLI1 expression: high (no doxycycline).
Where [18] appears, read: 8.3 µM, library screen: screen3, EWS-FLI1 expression: low (doxycycline-induced shRNA knockdown).
Setting [19] is: 25 µM, library screen: screen3, EWS-FLI1 expression: high (no doxycycline).
Where [20] appears, read: 25 µM, library screen: screen3, EWS-FLI1 expression: low (doxycycline-induced shRNA knockdown).

The whole screen tested about 3,200 compounds, of which about 300 (9.4%) showed activity. The full list was thinned out, with actives kept by preference.

Consider `CN1C[C@H](O)[C@@H](O)[C@H](O)[C@H]1CO`, for which the “cell viability (log2)” value runs as follows: under setting [1], -0.0352 (inactive); under setting [2], 0.0677 (inactive); under setting [3], 0.0611 (inactive); under setting [4], 0.0287 (inactive).

On to `CCC1(c2ccccc2)C(=O)NCNC1=O`, for which the “cell viability (log2)” value under setting [5] was 0.0813 (inactive); the “cell viability (log2)” value under setting [6] was 0.0528 (inactive); the “cell viability (log2)” value under setting [7] is 0.0645 (inactive); the “cell viability (log2)” value under setting [8] is 0.0903 (inactive); the “cell viability (log2)” value under setting [1] was 0.00606 (inactive); the “cell viability (log2)” value under setting [2] was 0.00378 (inactive). Moreover, the “cell viability (log2)” value under setting [9] is 0.122 (inactive); the “cell viability (log2)” value under setting [10] was 0.128 (inactive); the “cell viability (log2)” value under setting [11] was 0.168 (inactive); the “cell viability (log2)” value under setting [12] is 0.0786 (inactive); the “cell viability (log2)” value under setting [13] was 0.179 (inactive); the “cell viability (log2)” value under setting [14] was 0.204 (inactive). Also, the “cell viability (log2)” value runs as follows: under setting [3], -0.197 (active); under setting [4], -0.337 (active); under setting [15], 0.146 (inactive); under setting [16], 0.0526 (inactive); under setting [17], 0.0966 (inactive); under setting [18], 0.0601 (inactive). The “cell viability (log2)” value under setting [19] is 0.121 (inactive) and the “cell viability (log2)” value under setting [20] was 0.121 (inactive).

`CCC1(c2ccccc2)NC(=O)N(C)C1=O` (stereo unspecified): the “cell viability (log2)” value under setting [7] was 0.0606 (inactive), the “cell viability (log2)” value under setting [8] was 0.0208 (inactive), the “cell viability (log2)” value under setting [13] was 0.107 (inactive) and the “cell viability (log2)” value under setting [14] was 0.103 (inactive).

Turning to `O=C1NC(=O)C(c2ccccc2)(c2ccccc2)N1`, the “cell viability (log2)” value is 0.0587 (inactive) under setting [5]; -0.0104 (inactive) under setting [6]; 0.0952 (inactive) under setting [7]; 0.161 (inactive) under setting [8]; 0.143 (inactive) under setting [1]; 0.0547 (inactive) under setting [2]. Moreover, the “cell viability (log2)” value is 0.0798 (inactive) under setting [9]; 0.0371 (inactive) under setting [10]; 0.05 (inactive) under setting [11]; 0.0456 (inactive) under setting [12]; 0.145 (inactive) under setting [13]; 0.128 (inactive) under setting [14]. Moreover, the “cell viability (log2)” value is, setting by setting: under setting [3], 0.044 (inactive); under setting [4], 0.0796 (inactive); under setting [15], 0.0207 (inactive); under setting [16], 0.0711 (inactive); under setting [17], -0.00351 (inactive); under setting [18], 0.0628 (inactive). In addition, the “cell viability (log2)” value is 0.0771 (inactive) under setting [19] and 0.0956 (inactive) under setting [20].

For the molecule `N#Cc1c2c(c(NCCCO)n3c1nc1ccccc13)CCC2`, the “cell viability (log2)” value is 0.146 (inactive) under setting [7], 0.012 (inactive) under setting [8], 0.0888 (inactive) under setting [13] and -0.0597 (inactive) under setting [14].

For the molecule `COc1cc(O)c2c(=O)cc(C)oc2c1CC=C(C)C`, the “cell viability (log2)” value was 0.113 (inactive) under setting [7], 0.0803 (inactive) under setting [8], 0.117 (inactive) under setting [13] and 0.16 (inactive) under setting [14].

As for `COc1ccc(C(=O)c2ccc(O)cc2O)c(O)c1`, the “cell viability (log2)” value is 0.0224 (inactive) under setting [7], 0.0701 (inactive) under setting [8], 0.116 (inactive) under setting [13] and 0.108 (inactive) under setting [14].

As to `COc1ccc(CN2CCN(Cc3cccc([N+](=O)[O-])c3)CC2)cc1OC`, the “cell viability (log2)” value runs as follows: under setting [7], 0.0511 (inactive); under setting [8], 0.032 (inactive); under setting [13], 0.111 (inactive); under setting [14], 0.138 (inactive).

As for `COc1cc2c(cc1OC)-c1cc3ccc(OC)c(OC)c3c[n+]1CC2`, the “cell viability (log2)” value under setting [7] was 0.021 (inactive), the “cell viability (log2)” value under setting [8] was 0.0361 (inactive), the “cell viability (log2)” value under setting [13] was -0.0191 (inactive) and the “cell viability (log2)” value under setting [14] was 0.0646 (inactive).

`COc1ccc2c(=O)c(-c3cc4c(cc3OC)OCO4)coc2c1`: the “cell viability (log2)” value under setting [7] was 0.0588 (inactive), the “cell viability (log2)” value under setting [8] was -0.078 (inactive), the “cell viability (log2)” value under setting [13] was 0.0766 (inactive) and the “cell viability (log2)” value under setting [14] was 0.0171 (inactive).

As to `COc1ccc2cc3[n+](cc2c1OC)CCc1cc2c(cc1-3)OCO2`, the “cell viability (log2)” value reads like this: (0.025 µM, library screen: screen2, EWS-FLI1 expression: high (no doxycycline)) 0.0792 (inactive); (0.025 µM, library screen: screen2, EWS-FLI1 expression: low (doxycycline-induced shRNA knockdown)) 0.0888 (inactive); under setting [7], 0.0876 (inactive); under setting [8], 0.0916 (inactive); under setting [1], 0.139 (inactive); under setting [2], 0.0365 (inactive). In addition, the “cell viability (log2)” value under setting [13] is -0.0264 (inactive); the “cell viability (log2)” value under setting [14] was 0.141 (inactive); the “cell viability (log2)” value under setting [3] is -0.318 (active); the “cell viability (log2)” value under setting [4] was -0.00212 (inactive); the “cell viability (log2)” value (25 µM, library screen: screen2, EWS-FLI1 expression: high (no doxycycline)) was -1.53 (active); the “cell viability (log2)” value (25 µM, library screen: screen2, EWS-FLI1 expression: low (doxycycline-induced shRNA knockdown)) was -0.365 (active).

`COC1=CC(=O)C(O)=C/C1=C/C=C/c1ccccc1`: the “cell viability (log2)” value is 0.0854 (inactive) under setting [7], 0.141 (inactive) under setting [8], 0.097 (inactive) under setting [13] and 0.125 (inactive) under setting [14].

On to `N#CC(=C(/N)Sc1ccccc1N)/C(C#N)=C(\N)Sc1ccccc1N`, for which the “cell viability (log2)” value is, setting by setting: under setting [1], 0.102 (inactive); under setting [2], 0.0572 (inactive); under setting [3], -0.0299 (inactive); under setting [4], -0.0332 (inactive).

As for `N#CC(=C(N)Sc1ccccc1N)C(C#N)=C(N)Sc1ccccc1N`, the “cell viability (log2)” value (0.025 µM, library screen: screen1, EWS-FLI1 expression: high (no doxycycline)) was 0.299; the “cell viability (log2)” value (0.025 µM, library screen: screen1, EWS-FLI1 expression: low (doxycycline-induced shRNA knockdown)) was -0.0593 (inactive); the “cell viability (log2)” value under setting [7] is 0.259 (inactive); the “cell viability (log2)” value under setting [8] is 0.136 (inactive); the “cell viability (log2)” value under setting [13] was -0.31 (active); the “cell viability (log2)” value under setting [14] was 0.171 (inactive). Also, the “cell viability (log2)” value reads like this: (25 µM, library screen: screen1, EWS-FLI1 expression: high (no doxycycline)) -0.459 (active); (25 µM, library screen: screen1, EWS-FLI1 expression: low (doxycycline-induced shRNA knockdown)) 0.0799 (inactive).

For the molecule `FC(F)(F)c1cc(CO[C@H]2CCCN[C@H]2c2ccccc2)cc(C(F)(F)F)c1`, the “cell viability (log2)” value is 0.151 (inactive) under setting [1], 0.112 (inactive) under setting [2], 0.041 (inactive) under setting [3] and 0.077 (inactive) under setting [4].

`CC(=O)O.CC(=O)O.[Cd]`: the “cell viability (log2)” value by setting is: under setting [7], 0.129 (inactive); under setting [8], -0.0033 (inactive); under setting [13], 0.0042 (inactive); under setting [14], -0.0745 (inactive).

Consider `CC(=O)O[C@@H]1c2c(ccc3ccc(=O)oc23)OC(C)(C)[C@@H]1OC(=O)CC(C)C`, for which the “cell viability (log2)” value under setting [7] is 0.0407 (inactive), the “cell viability (log2)” value under setting [8] is -0.0116 (inactive), the “cell viability (log2)” value under setting [13] was 0.121 (inactive) and the “cell viability (log2)” value under setting [14] is 0.0173 (inactive).

Turning to `CC(=O)OC(CC(=O)[O-])C[N+](C)(C)C` (stereo unspecified), the “cell viability (log2)” value was 0.00442 (inactive) under setting [7], 0.0665 (inactive) under setting [8], 0.0316 (inactive) under setting [13] and -0.00031 (inactive) under setting [14].
